According to PubChem BioAssay AID1645883 (National Center for Advancing Translational Sciences (NCATS), 2021):
Values joined by “and” are separate entries in the source; they are usually repeats but may differ in a detail not shown here. Equal entries are not always repeated. Out of some 16,000 compounds screened, about 160 (1%) were called active. Inconclusive results (about 8%) are left out. The full list was thinned out, with actives kept by preference. Values without a mark were called inactive. The call rests on the fitted dose curve; in most records, active means well fitted activation curve with a large enough effect; inconclusive means small, poorly fitted or top-dose-only effect; inactive means no such curve, though single readings can be large or run the other way.

target: Rap guanine nucleotide exchange factor 3 (Homo sapiens) (UniProt O95398); assay: Validation qHTS for agonist of cAMP-regulated guanine nucleotide exchange factor 3 (EPAC1); conditions: EPAC1 Rap1b BODIPY-GDP exchange, fluorescence; max response: stronger effect = higher value, percent of cAMP control response; further: nearly all actives have a fitted effect of over 70% in size
Sequence (O95398 whole entry, looked up): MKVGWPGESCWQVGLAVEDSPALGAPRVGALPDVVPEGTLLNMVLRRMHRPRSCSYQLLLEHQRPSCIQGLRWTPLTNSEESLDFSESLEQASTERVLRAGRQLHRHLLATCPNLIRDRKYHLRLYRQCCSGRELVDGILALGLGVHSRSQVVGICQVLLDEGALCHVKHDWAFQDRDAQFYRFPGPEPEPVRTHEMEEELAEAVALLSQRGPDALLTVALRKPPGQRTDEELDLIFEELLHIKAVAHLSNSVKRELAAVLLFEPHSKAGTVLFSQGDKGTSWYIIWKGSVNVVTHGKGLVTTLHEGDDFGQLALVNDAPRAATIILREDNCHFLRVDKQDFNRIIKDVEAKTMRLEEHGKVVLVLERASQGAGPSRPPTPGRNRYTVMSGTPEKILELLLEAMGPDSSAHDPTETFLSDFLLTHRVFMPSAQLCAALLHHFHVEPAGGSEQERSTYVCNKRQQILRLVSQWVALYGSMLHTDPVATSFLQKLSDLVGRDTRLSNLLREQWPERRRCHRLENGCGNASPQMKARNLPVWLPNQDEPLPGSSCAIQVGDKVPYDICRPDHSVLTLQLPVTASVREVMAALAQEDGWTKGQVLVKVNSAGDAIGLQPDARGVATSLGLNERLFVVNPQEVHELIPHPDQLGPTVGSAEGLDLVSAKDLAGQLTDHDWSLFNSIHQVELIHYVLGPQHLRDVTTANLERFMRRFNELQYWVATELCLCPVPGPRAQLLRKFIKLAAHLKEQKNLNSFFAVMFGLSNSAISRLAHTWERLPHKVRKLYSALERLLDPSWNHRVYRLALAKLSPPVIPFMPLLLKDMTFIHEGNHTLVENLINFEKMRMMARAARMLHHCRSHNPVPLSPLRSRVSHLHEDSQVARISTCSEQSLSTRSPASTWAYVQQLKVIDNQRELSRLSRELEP
Text: Assay Provider (PI): Xiaodong Cheng Ph.D.
The University of Texas Medical Branch, […], TX
In multi-cellular eukaryotic organisms, the effects of cAMP are transduced by two ubiquitously-expressed intracellular cAMP receptors, the classic protein kinase A/cAMP-dependent protein kinase (PKA/cAPK) and the more recently discovered exchange protein directly activated by cAMP/cAMP-regulated guanine nucleotide exchange factor (EPAC/cAMP-GEF). Both PKA and EPAC are ubiquitously expressed in all tissues, and an increase in intracellular cAMP levels will lead to the activation of both PKA and EPAC. Therefore, careful dissections of the individual role and relative contribution of EPAC and PKA within the overall cAMP signaling in various model systems are critical for further elucidating the mechanism of cAMP signaling. To date no EPAC-specific antagonists and agonist, as well as isoform-specific agonists have been reported, and developing EPAC-specific pharmacological probes to determine the physiological functions that EPAC play in the overall cAMP-mediated signaling remains a major challenge within the research field. Furthermore, identified regulators of EPAC may lead to new mechanism-based therapeutic strategies specifically targeting the EPAC / cAMP-signaling components as EPAC has been implicated to play important roles in major human pathological conditions such as diabetes, heart disease, and cancer.
This qHTS will be used to screen the Molecular Libraries Small Molecule Repository (MLSMR) as a concentration-titration series using the NCGC unique quantitative screening (qHTS) platform to find activators for EPAC1. In addition, this assay will also be used as a counterscreen for the EPAC2 qHTS. This fluorescent based assay is developed and validated for EPAC1 that measures exchange using EPAC effector Rap1 complex with BODIPY-GDP, a GDP analog with a tethered fluorophores. Activators are identified by monitoring the change in fluorescence signal as the exchanged free BODIPY-GDP has a reduced fluorescence compared to Rap1-bound BODIPY-GDP. Increase in signal (activation) is the desired outcome for the EPAC1 agonist while no activity in this assay is desired for the EPAC2 agonist counterscreen.
[1] de Rooij, J., Zwartkruis, F. J., Verheijen, M. H., Cool, R. H., Nijman, S. M., Wittinghofer, A., and Bos, J.L. (1998) Nature 396, 474-477.
Briefly, three uL of reagents (100 nM EPAC1, 250 nM RAP1B-BODIPY-GDP, 50 uM GDP) were dispensed into a 1536-well Greiner black solid-bottom medium binding assay plate. Controls and test compounds (23 nL) were transferred to the plate via a Kalypsys pin tool equipped with a 1536-pin array. The plates were centrifuged at 1,000 rpm for 15 seconds followed by 5 minute incubation at room temperature. The assay plates were read at 5 minute intervals for 30 minutes in the ViewLux plate reader using 480nm excitation and 540nm emission filters. The results were normalized to the agonist positive control of 6.5 mM cAMP.
On the % scale 0 is the no-effect control and ±100 the full control effect; potency means the concentration at half of the fitted maximal effect.

| SMILES | max response | Potency |
| --- | --- | --- |
| OCC1CCCN(c2nc3cc4c(cc3cc2CNCc2cccs2)OCO4)C1 (centres undefined) | -2.38% |  |
| CCN1CCN(C(=O)N[C@@H](C(=O)N[C@@H]2C(=O)N3[C@@H]2SC(C)(C)[C@H]3C(=O)O)c2ccccc2)C(=O)C1=O | 15.9% |  |
| CN1CCN2c3ccccc3Cc3ccccc3[C@@H]2C1 | -0.216% |  |
| COc1ccc2[nH]cc(CCNc3cc(-c4ccccc4CN(C)C)ncn3)c2c1 | -42% |  |
| COC1[C@H](OC(N)=O)C(O)[C@H](Oc2ccc3c(O)c(NC(=O)c4ccc(O)c(CC=C(C)C)c4)c(=O)oc3c2C)OC1(C)C (some centres undefined) | 12.3% |  |
| O=C(c1csnn1)N1CCC2(CCN(Cc3nccs3)CC2)CC1 | -44.7% |  |
| O=C(O)CCCCCCCCc1cn(CN2C(=O)c3ccccc3C2=O)nn1 | 12.5% |  |
| CC(=O)c1ccc(F)c(-c2cc(C)cc3c2OC(CNC(=O)Cc2c[nH]c4ccccc24)C3)c1 (centres undefined) | 24.4% |  |
| Cc1nc2cnc(Nc3ccccc3)nc2n(Cc2ccc(F)cc2)c1=O | 15.4% |  |
| O=C(c1ccncc1)N1CCC2(CCN(Cc3cc(C(F)(F)F)cc(C(F)(F)F)c3)CC2)CC1 | -125% |  |
| Cc1cnc(CNc2ncncc2-c2ccccc2Cl)cn1 | 13% |  |
| COc1ccccc1C(=O)N[C@@H]1c2ccccc2C2(CCN(Cc3nc(C(C)C)cs3)CC2)[C@H]1O | 12.9% |  |
| O=C1CCN(CCc2ccccc2)CCN1CCOc1ccccc1 | 21.5% |  |
| CN1CC[C@H](c2c(O)cc(O)c3c(=O)cc(-c4ccccc4Cl)oc23)[C@H](O)C1 | -89% |  |
| O=C(CN1Cc2ccccc2OC(c2ccccc2)C1)N1CCCCC1c1cccnc1 (centres undefined) | 3.86% |  |
| N#C/C(=C\c1ccc(O)c(O)c1)C(N)=O | -9.7% and -17.1% |  |
| Cc1nc2cnc(Oc3cccc(Cl)c3)nc2n(C2CC2)c1=O | -12.8% |  |
| Cc1cc2nc3c(=O)[nH]c(=O)nc-3n(C[C@H](O)[C@H](O)[C@H](O)CO)c2cc1C |  | 100 µM (active) |
| FC(F)(F)c1ccccc1-c1cc(NCc2ccccc2)ncn1 | -105% |  |
| COc1ccccc1CNc1ncncc1-c1cccnc1 | -29.8% |  |
| COC(=O)c1ccccc1C(=O)NCc1nc(N2CCCC2)c2cccc(C)c2n1 | -26.9% |  |
| N[C@@H](C(=O)O)c1ccc(P(=O)(O)O)cc1 | -5.54% |  |
| CNc1nc(-c2ccccc2OC)nc2ccccc12 | 24.4% |  |
| Cc1cc(-c2ccnc(-n3ncc(C(=O)NC(C)(C)CO)c3C3CC3)n2)c(C)s1 | 5.17% |  |
| O=S1(=O)CCO[C@H]2Cc3ccccc3[C@H]2N1Cc1ccccc1 | 7.53% |  |

| SMILES | max response | Potency |
| --- | --- | --- |
| N#Cc1cc2[nH]c(=O)c(=O)[nH]c2cc1[N+](=O)[O-] | 0.579% |  |
| O=C(Nc1ccc(O)cc1)c1ccccc1O | 7.12% |  |
| CN(Cc1ccco1)c1cc(-c2ccccc2C(F)(F)F)ncn1 | 17% |  |
| CC(C)C1=CC2=CC[C@@H]3[C@](C)(CO)CCC[C@]3(C)C2CC1 (some centres undefined) | -8.55% |  |
| COc1ccccc1-c1nc(N2CCN(C)CC2)c2ccccc2n1 | -31.8% |  |
| Cc1cnc(C(=O)N2CCOc3ccc(CN4CCCC(C(=O)c5cccnc5)C4)cc3C2)[nH]1 (centres undefined) | -8.53% |  |
| NNc1nnc(Cc2ccncc2)c2ccccc12 | 17.7% |  |
| Nc1ncnc2c1c(I)cn2[C@@H]1C[C@H](N)[C@@H](O)[C@H]1O | -1.21% |  |
| COc1cc2c(cc1OC)CC(=O)N(CCCN(C)C[C@H]1Cc3cc(OC)c(OC)cc31)CC2 | 1.48% |  |
| CCCc1nc2c(C)cc(-c3nc4ccccc4n3C)cc2n1Cc1ccc(-c2ccccc2C(=O)O)cc1 | -43.1% |  |
| O=C1NC(CC(=O)N2CCC(n3c(C4CCC4)nc4cccnc43)CC2)c2ccccc21 (centres undefined) | 2.72% |  |
| CC(O)(COc1ccccc1)c1ccc2c(c1)CN(Cc1cn[nH]c1-c1ccc(F)cc1)CCO2 (centres undefined) | 6.27% |  |
| O=c1[nH]c(=O)c2nc3ccccc3nc2[nH]1 | -1.62% and 3.86% |  |
| CCS(=O)(=O)Nc1cc(C(=O)N2C[C@@H](C)O[C@@H](C)C2)c2c(c1)nc(-c1ccccc1)n2C | 19.2% |  |
| O=C(c1cnccn1)N1CCC2(CCCN(Cc3ccccc3)C2)CC1 | -21.3% |  |
| O=C(O)/C(=C/c1c(C(=O)O)[nH]c2cc(Cl)cc(Cl)c12)c1ccccc1 | -0.525% |  |
| N#CCCn1c(=O)c(-c2cc(F)cc(F)c2)nc2cnc(Oc3ccccc3)nc21 | 3.54% |  |
| COCCNc1ccnc(-c2cccc(NS(C)(=O)=O)c2)n1 | -9.71% |  |
| CC(C)[C@H](CO)Nc1nc(Nc2cc(N)cc(Cl)c2)c2ncn(C(C)C)c2n1 | 16.3% |  |
| NCCCNCCCCN(CCCN)/[N+]([O-])=N/O | -13.7% |  |
| CCCCCCCCCCCCCCCCO | -1.51% |  |
| COc1ccccc1CNc1ncncc1-c1cccc(NS(C)(=O)=O)c1 | -3.54% |  |
| CS(=O)(=O)N1CCC2(CC1)CN(Cc1ccccc1)C2 | -14.5% |  |
| Cc1cccc(C)c1NC(=O)NC1=CCCN1C | -23.6% |  |
